Bioassay records: PubChem, National Center for Advancing Translational Sciences (NCATS)
VDR inhibitor: inhibitors of human vitamin D receptor | Potency, µM, for inactives: max response, negative = inhibition, most hits filed as inhibitors | VDR-SRC2-3 peptide fluorescence polarization, 2 h | 0.93% of 400,000 active | P11473
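Signal is fluorescence polarization, reporting how far test compounds block the interaction of VDR with the SRC2-3 coregulator peptide after a 2 h room-temperature incubation.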
Sfp inh: blocks B. subtilis Sfp PPTase activity | Q9F4F7 | Biochemical Sfp PPTase activity, qHTS | Potency, µM, for inactives: largest response in the series, negative = inhibition, usual class: inhibitors | 3.5% of 310,000 active;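 also: the enzyme is Sfp with the accession as filed and its product quenches rhodamine fluorescence; 0% = enzyme reaction without inhibitor and -100% = no enzyme wells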
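With Hepes-Na pH 7.6 buffer containing 10 mM MgCl2, Sfp (15 nM) modified BHQ-2-YbbR (12.5 uM) using rhodamine-CoA (5 uM). Two reads 30 minutes apart at 525/598 nm yielded each well's rate.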
TrxR1 substrate: substrates of rat thioredoxin reductase 1; Potency, µM (doses to about 114 µM), without a hit: at the highest dose activity change, negative = substrate turnover; purified TrxR1 substrate turnover, NADPH consumption readout; 0.01% of 390,000 active; O89049; AID 588456; also: nearly all actives have a fitted effect of over 50% in size
Target sequence (O89049 whole entry, looked up): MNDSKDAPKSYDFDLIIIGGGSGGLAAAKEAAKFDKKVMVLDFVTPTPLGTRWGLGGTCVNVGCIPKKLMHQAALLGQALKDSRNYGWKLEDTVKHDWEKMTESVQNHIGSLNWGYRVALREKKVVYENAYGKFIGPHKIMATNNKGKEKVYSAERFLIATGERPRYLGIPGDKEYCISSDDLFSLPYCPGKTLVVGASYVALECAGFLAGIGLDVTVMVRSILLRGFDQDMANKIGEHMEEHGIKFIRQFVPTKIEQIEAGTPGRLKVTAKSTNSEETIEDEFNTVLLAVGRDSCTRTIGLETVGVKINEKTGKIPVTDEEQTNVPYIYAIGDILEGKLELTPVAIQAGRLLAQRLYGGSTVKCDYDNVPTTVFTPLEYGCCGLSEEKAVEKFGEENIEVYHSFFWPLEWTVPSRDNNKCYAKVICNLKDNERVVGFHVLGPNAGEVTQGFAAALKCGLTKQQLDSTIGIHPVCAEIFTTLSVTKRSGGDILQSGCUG
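Rat TrxR1, dispensed at 90 nM, was prereduced with 400 uM NADPH (final) for 5 min at ~22 deg C, then incubated with compound 15 min before 400 uM selenite. A first-read NADPH fluorescence drop versus no-compound background flagged substrates.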
IDH1 R132H inh: human IDH1 R132H inhibition; O75874; IDH1-R132H enzyme, NADPH consumption, diaphorase/resazurin fluorescence; Potency, µM (highest dose often 76.6 µM), for the others: at the highest dose activity change, negative = inhibition, actives largely listed as inhibitors; 0.093% of 390,000 active; AID 602179; also: nearly all actives have a fitted effect of over 65% in size
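IDH1-R132H (0.5 ug/mL) preincubated 30 min with compound, then NADPH (0.016 mM) and alpha-KG (2 mM) added; 80 min at RT, pH 7.5. Remaining NADPH coupled via diaphorase/resazurin to fluorescence (540/590 nm); concentration-response curves normalized to no-enzyme control.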
PLK1 PBD block: PLK1 (human) polo-box domain binding inhibition; Potency, µM, without a hit: max response, negative = inhibition, usual class: inhibitors; Plk1 PBD binding of FITC phosphopeptide, fluorescence polarization; P53350; 2.8% of 360,000 active; AID 720504; also: series mostly up to about 57 µM; nearly all actives have a fitted effect of over 65% in size
TrxR1 inh: blocks rat thioredoxin reductase 1; O89049; recombinant rTrxR1, NADPH fluorescence consumption, selenite substrate; Potency, µM (titrated, usually from 114 µM), for inactives: at the top dose activity change, negative = inhibition, hits mostly inhibitors; 1% of 390,000 active; AID 588453; also: nearly all actives have a fitted effect of over 65% in size
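Rat TrxR1 (90 nM in the dispensed reagent) was pre-reduced with 400 uM NADPH for 5 min at room temperature, then incubated with compound for 15 min. After 400 uM selenite was added, NADPH fluorescence (Ex 340/Em 450 nm) was followed for 8 min.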
Active calls of the source: *; ? = inconclusive; . = not tested or not shown; [ ] = another dose, or the depositor's remark. This is a sample that favours compounds with a hit; in the whole collection about 5.2% have one here. Calls follow the shape of the dose curve; as a rule, active = well fitted curve in the direction sought with a large enough effect; inconclusive = small, poorly fitted or top-dose-only effect, or another doubt; inactive = no such curve, though single readings can be large; an effect the other way counts as inactive or inconclusive. Unless noted, % is scaled to controls: 0 for no effect and ±100 for the full control effect; potency is read from the fitted curve at half-maximal effect.

SMILES | VDR inhibitor | Sfp inh | TrxR1 substrate | IDH1 R132H inh | PLK1 PBD block | TrxR1 inh
Cc1nn(C(C)C(=O)NC2C(=O)N3C(C(=O)O)=C(CSc4nnnn4C)CSC23)cc1Cl (configuration not stated) | -8% | 79µM* | 5% | 0% | -27% | ?
NCCCNC(=O)c1ccc(/C=N/O)nc1 | -3% | 71µM* | 4%[57.1 µM] | 3% | -9% | 10%[57.1 µM]
COc1cc(-c2nnc3sc(-c4ccncc4)nn23)cc(OC)c1OC | -16% | . | -1% | 16% | 12µM* | 0%
Oc1ccc(/C=N/Nc2nc(N3CCCC3)nc(N3CCCC3)n2)cc1O | -14% | 20µM* | -2%[57.1 µM] | 4% | -9% | -4%[57.1 µM]
Cc1noc(NS(=O)(=O)c2ccc(NC(=O)c3cccc(S(=O)(=O)Nc4ccccc4F)c3)cc2)c1C | -10% | . | 8% | 0% | -5% | 14%
O=C(Nc1ccccc1)c1ccccc1NC(=O)C1CCCCC1 | -6% | ? | -11% | 3% | -21% | -10%
COCc1cc(C)nc(SCC(=O)Nc2ccc(N3CCOCC3)cc2)c1C#N | -3% | 14% | -5% | 5% | -4% | -9%
COc1ccc(-c2c(C)nc(N)nc2-c2ccc(OC)cc2O)cc1 | 2% | 10% | 4% | 8% | -7% | 8%[57.1 µM]
CN1CCN(c2nc(-c3cccs3)cs2)CC1 | 4% | 56µM* | 1%[57.1 µM] | -3% | -6% | 29%[57.1 µM]
CC(=O)c1sc(-c2ccccn2)nc1C | . | -4% | . | . | . | .
Oc1ccc(C2=NNC(=NCc3ccc4c(c3)OCO4)SC2)c(O)c1 | -6% | -27% | -9% | -1% | -8% | -10%
COc1cc(OC)cc(C(=O)NNc2nc3cc4c(cc3s2)OCO4)c1 | -21% | 79µM* | 6%[57.1 µM] | 0% | -2% | 5%[57.1 µM]
CCOc1cc2nc(-c3ccc(OC)c(OC)c3)nc(N3CC(C)OC(C)C3)c2cc1OC (configuration not stated) | . | 1% | . | . | . | .
O=c1[nH]c2ccc(NC(=S)Nc3ccccc3Cl)cc2[nH]1 | -6% | 50µM* | 9%[57.1 µM] | 1% | -11% | -18%[57.1 µM]
Cc1cc(/C=N/Nc2nc(N)ncc2[N+](=O)[O-])c(C)n1-c1ccccc1F | . | 50µM* | . | . | . | .
CC(C)c1ccc(C(=O)CSc2ncn[nH]2)cc1 | 79µM* | 56µM* | 10% | 10% | 30µM* | -24%
Cn1cnnc1SCC(=O)N1N=C(c2ccc(Cl)cc2)CC1c1ccco1 (configuration not stated) | -1% | 50µM* | 3% | 1% | -8% | 21%
O=C(COc1ccc(Br)cc1Cl)Nc1ncn[nH]1 | -15% | . | 6%[11.4 µM] | 2% | . | 6%
O=[N+]([O-])c1cccnc1Oc1cc(Cl)c(Cl)cc1Cl | . | . | . | -2% | 17µM* | .
COc1cccc(OC)c1OCc1cc(C2C3CCCC=C3C(C#N)=C(N)C2(C#N)C#N)c(C)cc1C (configuration not stated) | ? | 56µM* | -3%[57.1 µM] | ? | -17% | ?
COc1ccc(S(=O)(=O)N2CCC(C(=O)N3CCCCCC3)CC2)cc1 | -10% | 0% | 7%[57.1 µM] | -2% | 11µM* | 8%[57.1 µM]
Cc1c(C(=O)Oc2cc(N)n(S(C)(=O)=O)n2)cccc1[N+](=O)[O-] | 79µM* | -27% | 5% | -2% | 12µM* | 25µM*
COc1ccc(C2C(CC(=O)O)=C(O)C(=O)N2c2ccccc2)cc1 (configuration not stated) | -14% | -3% | 3% | 1% | -15% | 32µM*
CCOC(=O)CCCCCC(=O)Nc1ccc2c(c1)C(=O)N([C@@H](C)CO)C[C@H](C)[C@H](CN(C)C(=O)Nc1ccc(F)cc1)OCCCC[C@H](C)O2 | . | . | . | -2% | -18% | .
Cc1cc(=O)[nH]c(SCC(=O)NNC(=O)Cc2ccccc2)n1 | 8% | -7% | -8% | 3% | 5% | 0%[57.1 µM]
SMILES | VDR inhibitor | Sfp inh | TrxR1 substrate | IDH1 R132H inh | PLK1 PBD block | TrxR1 inh
CCNc1nc2c(c(=O)n(C)c(=O)n2C)n1CCCc1ccccc1 | ? | 17% | 4% | -1% | 3.4µM* | 7%
Cc1ccc(N2C(=O)CS(=O)(=O)CC2=O)cc1 | 5% | 7% | 8%[57.1 µM] | 9% | -7% | 4.5µM*
CC(=O)Nc1ccc(/C=N/Nc2nncc3ccccc23)cc1 | -5% | 89µM* | -8% | 17% | -10% | 8%[57.1 µM]
COc1ccc(/C=N/NC(=O)c2ccc[nH]2)cc1 | 0% | 19% | -10% | -7% | 3% | -4%
COC(=O)CC1Oc2ccccc2N(Cc2ccc(C)cc2)C1=O (configuration not stated) | 2% | ? | -3%[57.1 µM] | 7% | 27µM* | -23%
CCOC(=O)Cn1nnc(-c2ccccc2)n1 | -1% | 17% | 2% | -2% | -5% | 15%
CCCOc1ccc(CCC(=O)N/N=C/c2ccncc2)cc1 | ? | 7% | 16% | -5% | 24µM* | 20%
COc1ccc(CN2CCC2(C)C(=O)NCc2ccc3c(c2)OCO3)c2ccccc12 (configuration not stated) | . | . | . | . | 5% | .
COc1ccccc1CCNC(=O)C1(c2cccs2)CCOCC1 | 8% | . | 0%[57.1 µM] | -8% | . | 22%[57.1 µM]
CCCCn1c(=N)c(S(=O)(=O)c2ccc(Cl)cc2)cc2c(=O)n3cccc(C)c3nc21 | -14% | . | 141% | -8% | . | 305%
N#Cc1c(-c2ccc(F)cc2)cc(-c2ccccc2)nc1SCC(=O)NCC(=O)O | ? | 2.2µM* | 2% | 8% | 19µM* | -5%
O=C(CSc1ccccn1)Nc1nc2ccccc2s1 | 3% | 16% | -1% | 8% | -1% | -9%
CCc1ccc(-c2nc(CS(=O)CC(=O)O)c(C)o2)cc1 (configuration not stated) | ? | ? | -12% | -2% | ? | 3.5µM*
COc1ccccc1NC(CC(=O)c1ccccc1)C(=O)OCC(=O)c1ccc(C)c(C)c1 (configuration not stated) | ? | -8% | -8% | 7% | -14% | 45µM*
